LEDGF integ inh = blocks HIV-1 LEDGF/p75-dependent DNA integration; TR-FRET IN-LEDGF/p75 DNA integration, Eu/Cy5; inhibition, % at 3.7 µM; hit rate 0.64% among 370,000; AID 743269;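 active means inhibition above the screen-wide mean plus 3 SD, cut at about 13% in these data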;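 further: signal is the Cy5 over europium emission ratio at 671 and 618 nm; 0% = plate median of compound wells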
rCAG binder = r(CAG) repeat RNA binding; inhibition, % at 3 µM; hit rate 1.3% among 370,000; TO-PRO-1 dye displacement fluorescence;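 active means inhibition above the plate cutoff, the mean of all test compounds on that plate plus 3 SD, cut at about 35% in these data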;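 further: 0% = DMSO alone and 100% = 100 µM mitoxantrone as full dye displacement; higher means more dye released from RNA so lower well fluorescence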
DNMT1 inh = blocks human DNA methyltransferase DNMT1. P26358. DNMT1 molecular beacon, Hinp1I cleavage, fluorescence. inhibition (reported as % activation of signal), % at 10 µM. hit rate 0.83% among 360,000; in the data active means inhibition above about 50%
UHRF1 MBD2 ctr = UHRF1 methyl-DNA binding inhibition | Q96T88 | UHRF1 binding to methylated oligo, TR-FRET | hit rate 0.75% among 370,000 | inhibition, % at 4.4 µM | AID 687016; in the data active means inhibition above about 21%;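 further: UHRF1 SRA domain binding a hemimethylated CpG hairpin DNA probe; 0% = median of test compound wells and 100% = reference inhibitor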
MBD2 inh = MBD2-methylated oligo binding inhibition; Q9UBB5; TR-FRET, MBD2 binding to methylated oligonucleotide; inhibition, % at 4.4 µM; hit rate 0.31% among 370,000; in the data active means inhibition above about 13%
Target sequence (Q9UBB5 whole entry, looked up): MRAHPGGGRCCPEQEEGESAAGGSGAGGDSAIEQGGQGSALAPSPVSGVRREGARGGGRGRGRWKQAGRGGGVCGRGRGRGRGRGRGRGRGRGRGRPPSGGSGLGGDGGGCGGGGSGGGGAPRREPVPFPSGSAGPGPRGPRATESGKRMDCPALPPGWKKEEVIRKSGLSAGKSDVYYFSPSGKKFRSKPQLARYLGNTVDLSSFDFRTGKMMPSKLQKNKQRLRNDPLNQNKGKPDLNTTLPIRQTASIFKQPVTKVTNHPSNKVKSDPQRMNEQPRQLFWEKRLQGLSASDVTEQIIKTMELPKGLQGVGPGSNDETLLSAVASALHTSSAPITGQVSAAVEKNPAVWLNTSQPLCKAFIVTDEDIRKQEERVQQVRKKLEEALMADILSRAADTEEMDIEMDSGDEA
PG9 binder = PG9 antibody binding by small molecule | AID 624416 | inhibition, % at 6.7 µM | hit rate 0.43% among 360,000 | TR-FRET gp120-PG9 antibody binding; in the data active means inhibition above about 8.5%
rCAG bind conf = r(CAG) RNA repeat binding, confirmation; hit rate 70% among 4,300; shares compounds with rCAG binder; inhibition, % at 3 µM; TO-PRO-1 dye displacement fluorescence;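 active means inhibition above a per-plate cutoff, the mean inhibition of sample wells plus 3 SD, cut at about 35% in these data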;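 further: loss of TO-PRO-1 fluorescence as compound displaces dye from 1x1 AA loop RNA; 0% = DMSO only wells and 100% = 100 µM mitoxantrone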
dCAG dye counter = disrupts DNA CAG TO-PRO-1 complex, flagging rCAG hits. shares compounds with rCAG binder. d(CAG) DNA oligo TO-PRO-1 dye displacement, fluorescence. inhibition, % at 3 µM. hit rate 94% among 4,300;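 active means inhibition above its plate's cutoff, the mean test-well inhibition plus 3 SD, cut at about 4.8% in these data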;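 further: 0% = DNA dye mix with DMSO and 100% = 100 µM mitoxantrone; hits displace the dye from DNA and so lower well fluorescence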
* = called active by the depositor. Most compounds without a hit are left out; they make up all but 3.5% or so of the library.

Results for CCCCN(C)S(=O)(=O)c1ccc(C(=O)Nc2nnc(-c3ccco3)o2)cc1 ?
LEDGF integ inh: 4; rCAG binder: 37*; DNMT1 inh: -1; UHRF1 MBD2 ctr: -4; MBD2 inh: 0; PG9 binder: -3; rCAG bind conf: 27; dCAG dye counter: 8.2*

What do the screens show for `C=CCc1c(C)nc(-c2ccccc2)nc1N/N=C/c1ccncc1`?
LEDGF integ inh: -1; rCAG binder: -8; DNMT1 inh: -3; UHRF1 MBD2 ctr: -1; MBD2 inh: 4; PG9 binder: 0

What do the screens show for `O=C(NC(=S)Nc1ccc(S(=O)(=O)Nc2nccs2)cc1)c1cccnc1`?
LEDGF integ inh: 2; rCAG binder: 7; DNMT1 inh: -1; UHRF1 MBD2 ctr: -2; MBD2 inh: 5; PG9 binder: -1

How did O=S(=O)(Nc1ncccn1)c1ccc(NC(=S)N2CCN(Cc3ccc(F)cc3Cl)CC2)cc1 do in these assays?
LEDGF integ inh: 5; rCAG binder: 39*; DNMT1 inh: -1; UHRF1 MBD2 ctr: 0; MBD2 inh: -5; PG9 binder: 0; rCAG bind conf: 38*; dCAG dye counter: 11*

What do the screens show for `Cc1ccc(N2CC(C(=O)Nc3ccc(S(=O)(=O)Nc4nccs4)cc3)CC2=O)cc1C` (stereo unspecified)?
LEDGF integ inh: 6; rCAG binder: 48*; DNMT1 inh: -1; UHRF1 MBD2 ctr: -2; MBD2 inh: 3; PG9 binder: -1; rCAG bind conf: 64*; dCAG dye counter: 19*

How did Cc1c(O)nc(SCC(=O)Nc2ccc3c4c(cccc24)CC3)n(-c2ccc(F)cc2)c1=O do in these assays?
LEDGF integ inh: 2; rCAG binder: 46*; DNMT1 inh: -4; UHRF1 MBD2 ctr: -4; MBD2 inh: -4; PG9 binder: -1; rCAG bind conf: 30; dCAG dye counter: 8.3*

How did Cc1ccsc1/C=N/NC(=O)c1cccc(S(=O)(=O)Nc2ccccc2Cl)c1 do in these assays?
LEDGF integ inh: 0; rCAG binder: 47*; DNMT1 inh: 33; UHRF1 MBD2 ctr: -1; MBD2 inh: 1; PG9 binder: -1; rCAG bind conf: 40*; dCAG dye counter: 14*

How did COc1ccc2nc(N=Nc3ccc(N(C)C)cc3)sc2c1 do in these assays?
LEDGF integ inh: -4; rCAG binder: 5; DNMT1 inh: 9; UHRF1 MBD2 ctr: -2; MBD2 inh: -5; PG9 binder: -3

Results for CN1CCN(C(=O)c2cc3c(c(-c4cccc(-c5cc6ccccc6o5)c4)n2)[C@H](CCO)N(S(=O)C(C)(C)C)C3)CC1 (stereo partly specified) ?
LEDGF integ inh: 6; rCAG binder: 3; DNMT1 inh: -20; UHRF1 MBD2 ctr: -1; MBD2 inh: 0; PG9 binder: 1

What do the screens show for `C[C@H]1c2cccc(O)c2C(O)=C2C(=O)[C@]3(O)C(O)=C(C(N)=O)C(=O)[C@@H](N(C)C)C3[C@@H](O)C21` (stereo partly specified)?
LEDGF integ inh: 12; rCAG binder: 9; DNMT1 inh: 2; UHRF1 MBD2 ctr: -3; MBD2 inh: 3; PG9 binder: -2

What do the screens show for `Cc1cc(/C=C2\SC(=S)NC2=O)c(C)n1-c1cccc(O)c1`?
LEDGF integ inh: -1; rCAG binder: 52*; DNMT1 inh: -1; UHRF1 MBD2 ctr: 1; MBD2 inh: 1; PG9 binder: -3; rCAG bind conf: 35*; dCAG dye counter: 14*

What do the screens show for `Cc1ccc(-c2cc(C(=O)Nc3ccc(S(=O)(=O)Nc4ncccn4)cc3)[nH]n2)c(O)c1C`?
LEDGF integ inh: 1; rCAG binder: 61*; DNMT1 inh: -1; UHRF1 MBD2 ctr: 1; MBD2 inh: -1; PG9 binder: 0; rCAG bind conf: 53*; dCAG dye counter: 19*

Results for Cc1ccc(Cl)cc1NC(=O)c1cc(NC(=O)CCCC(=O)O)ccc1N1CCCCC1 ?
LEDGF integ inh: -2; rCAG binder: 51*; DNMT1 inh: 1; UHRF1 MBD2 ctr: -2; MBD2 inh: 5; PG9 binder: -1; rCAG bind conf: 56*; dCAG dye counter: 18*

What do the screens show for `COc1ccccc1OCC(=O)Nc1ccc(S(=O)(=O)Nc2cc(C)on2)cc1`?
LEDGF integ inh: -5; rCAG binder: 22; DNMT1 inh: 3; UHRF1 MBD2 ctr: 2; MBD2 inh: 1; PG9 binder: 0

Results for Cc1ccccc1OCC(=O)Nc1ccc(C(=O)Nc2ccccc2C(=O)O)cc1 ?
LEDGF integ inh: 0; rCAG binder: 49*; DNMT1 inh: -1; UHRF1 MBD2 ctr: -3; MBD2 inh: -9; PG9 binder: 0; rCAG bind conf: 73*; dCAG dye counter: 37*

What do the screens show for `CCC(C)Oc1ccc(/C=C/c2[nH]c(=O)[nH]c(=O)c2[N+](=O)[O-])cc1OC` (stereo unspecified)?
LEDGF integ inh: 1; rCAG binder: 36*; DNMT1 inh: 3; UHRF1 MBD2 ctr: -5; MBD2 inh: 0; PG9 binder: 0; rCAG bind conf: 24; dCAG dye counter: 4.9*

How did O=C(O)CC(NC(=O)C1c2ccccc2Oc2ccccc21)c1ccc(OC2CCCC2)cc1 (stereo unspecified) do in these assays?
LEDGF integ inh: 6; rCAG binder: 50*; DNMT1 inh: 7; UHRF1 MBD2 ctr: 2; MBD2 inh: 4; PG9 binder: -1; rCAG bind conf: 48*; dCAG dye counter: 12*

Results for CC(C)[C@H](N)C(=O)N[C@H](C(=O)N1CCC2CCN(S(=O)(=O)c3ccccc3)CC21)C(C)C (stereo partly specified) ?
LEDGF integ inh: -1; rCAG binder: 2; UHRF1 MBD2 ctr: -4; MBD2 inh: -2

Results for CCN(CC)S(=O)(=O)c1cccc(-c2n[nH]c(=S)n2/N=C/c2ccc(OC)cc2)c1 ?
LEDGF integ inh: -2; rCAG binder: 50*; DNMT1 inh: -1; UHRF1 MBD2 ctr: 1; MBD2 inh: 4; PG9 binder: 1; rCAG bind conf: 46*; dCAG dye counter: 12*

How did CCC(C(=O)Nc1cnccn1)c1ccccc1 (stereo unspecified) do in these assays?
LEDGF integ inh: -3; rCAG binder: -2; DNMT1 inh: -1; UHRF1 MBD2 ctr: 1; MBD2 inh: 4; PG9 binder: -1

How did O=C(COC(=O)C1CCC1)NC(=O)c1ccccc1 do in these assays?
LEDGF integ inh: -2; rCAG binder: -6; DNMT1 inh: 1; UHRF1 MBD2 ctr: 0; MBD2 inh: 4; PG9 binder: -1

Results for NS(=O)(=O)c1ccc(N=Nc2c(=O)[nH]n3c(=O)c4c([nH]c23)CCCC4)cc1 ?
LEDGF integ inh: -8; rCAG binder: 33; DNMT1 inh: 0; UHRF1 MBD2 ctr: -14; MBD2 inh: -18; PG9 binder: -12

Source: PubChem
